PubChem BioAssay (NCI)
About 79,000 compounds went through this panel and 15% of them were active in at least one assay; those are over-represented in the sample as a whole. Values without a mark were called inactive. Active and inactive are the calls of the source. No stated cut-off is given here; in the data, active means growth inhibition above about 70%; inactive means the rest.

Experiments:
[1] = NCI Yeast Anticancer Drug Screen. Data for the rad50 strain (AID 155);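 further: 0% = growth of vehicle-only cultures of the same strain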; conditions: S. cerevisiae rad50 strain growth inhibition, stronger effect = higher value
In short: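 Yeast carrying a defined DNA repair defect were exposed to test compounds, and growth was compared with vehicle-treated controls to give percent inhibition.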

[2] = NCI Yeast Anticancer Drug Screen. Data for the mec2-1 strain (AID 157); conditions: S. cerevisiae mec2-1 strain, stronger effect = higher value
In short: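 Each compound was tested on mec2-1 yeast, a strain altered in DNA damage repair or cell cycle control. Growth inhibition is reported relative to vehicle.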

[3] = NCI Yeast Anticancer Drug Screen. Data for the sgs1 mgt1 strain (AID 161);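 further: 0% = growth of cultures given vehicle only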; conditions: S. cerevisiae sgs1 mgt1 strain, stronger effect = higher value
In short: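 Test agents were incubated with a DNA-repair-mutant yeast strain. Growth was then read and compared against vehicle-treated controls.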

[4] = NCI Yeast Anticancer Drug Screen. Data for the cln2 rad14 strain (AID 165);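 further: 0% = growth equal to vehicle treated cultures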; conditions: S. cerevisiae cln2 rad14 strain, stronger effect = higher value
In short: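 Test compounds were added to cln2 rad14 yeast cultures; inhibition of growth was then determined by comparison with vehicle treatment.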

[5] = NCI Yeast Anticancer Drug Screen. Data for the bub3 strain (AID 167); conditions: S. cerevisiae bub3 mutant strain, stronger effect = higher value
In short: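 Compounds were applied to a genetically altered yeast strain carrying a cell-cycle control defect. Growth inhibition was scored against vehicle-treated controls.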

[6] = NCI Yeast Anticancer Drug Screen. Data for the mlh1 rad18 strain (AID 175); conditions: S. cerevisiae mlh1 rad18 strain growth inhibition, stronger effect = higher value
In short: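 Inhibition values reflect reduced growth of mutant yeast versus vehicle-treated controls following compound exposure; the mutations affect DNA damage repair.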

[7] = at 5.0 µM (retest, dose inferred, filed as 0.5)
[8] = at 50.0 µM (retest, dose inferred, filed as 5.0)

SMILES	growth inhibition [1, 7]	growth inhibition [1, 8]	growth inhibition ([1]; at 50.0 µM)	growth inhibition [2, 7]	growth inhibition [2, 8]	growth inhibition ([2]; at 50.0 µM)	growth inhibition [3, 7]	growth inhibition [3, 8]	growth inhibition ([3]; at 50.0 µM)	growth inhibition [4, 7] [%]	growth inhibition [4, 8]	growth inhibition ([4]; at 50.0 µM)	growth inhibition [5, 7]	growth inhibition [5, 8]	growth inhibition ([5]; at 50.0 µM)	growth inhibition [6, 7]	growth inhibition [6, 8]	growth inhibition ([6]; at 50.0 µM)
COc1nc(Nc2ccc(/C=C/c3ccc(Nc4nc(OC)nc(N(CCO)CCO)n4)cc3S(=O)(=O)O)c(S(=O)(=O)O)c2)nc(N(CCO)CCO)n1	-4%	53%	14.2%	-4%	37%	58.9%	-3%	51%	45.8%	-1	17%	5.8%	-4%	28%	3.2%	0%	49%	80.4% (active)
CCCCN(CCC=C1c2ccccc2Oc2ccccc21)CCCC	7%	99% (active)	99.7% (active)	4%	99% (active)	99.7% (active)	9%	99% (active)	99.7% (active)	4	99% (active)	99% (active)	6%	99% (active)	11.7%	5%	99% (active)	99.6% (active)
CCCCC(CC)(CCC)CCN (centres undefined)	1%	93% (active)	1.65%	1%	65%	1.75%	1%	30%	16.6%	4	36%	32%	-3%	67%	-5.95%	-1%	83% (active)	31.4%
CCCCCCCCCCCCCCCCC1CCc2ccccc21 (centres undefined)	4%	4%	56.8%	-2%	-6%	64.3%	11%	13%	79.4% (active)	23	28%	89.8% (active)	38%	39%	75.8% (active)	-2%	11%	86% (active)
O=C(C(=O)c1ccncc1)c1ccccc1	-148%	-127%	7.6%	-52%	-55%	23.1%	-58%	-63%	-5.6%	-59	-59%	34%	-64%	-83%	-12.2%	-117%	-114%	-14.6%
OC1(CCc2ccccc2)COC(C(F)(F)F)(C(F)(F)F)C1 (centres undefined)	18%	24%	76.4% (active)	16%	18%	66%	14%	23%	78.4% (active)	1	23%	52.8%	5%	21%	61.1%	26%	30%	74.8% (active)
CCC[CH2][Sn]([CH2]CCC)([O]C(=O)C(OC(C)=O)c1ccccc1)[O]C(=O)C(OC(C)=O)c1ccccc1 (centres undefined)	52%	98% (active)	98.5% (active)	43%	98% (active)	97.8% (active)	45%	97% (active)	98.5% (active)	31	97% (active)	96.4% (active)	71% (active)	97% (active)	98% (active)	60%	98% (active)	98.5% (active)
Cc1ccnc2c1ccc1c(C)ccnc12	10%	98% (active)	99% (active)	-17%	99% (active)	99.1% (active)	14%	99% (active)	99.2% (active)	-21	97% (active)	98.5% (active)	-25%	98% (active)	99.1% (active)	1%	98% (active)	99% (active)
NC(=S)N/N=C1/C(=O)c2cccc3cccc1c23	10%	96% (active)	91.8% (active)	-2%	78% (active)	0.1%	1%	80% (active)	66.7%	-9	65%	-26.7%	9%	65%	7.65%	6%	90% (active)	70.5% (active)
CC(=O)n1nc2c(c1CC(C)C)C(=O)C(Nc1ccccc1)=CC2=O	1%	100% (active)	77% (active)	1%	100% (active)	68.2%	1%	100% (active)	80.2% (active)	6	99% (active)	27.9%	-2%	99% (active)	23.2%	1%	99% (active)	78.3% (active)
C=C1C(=O)OC2CC1C(O)C/C(C)=C/CC/C(C)=C/C(O)CC2C (centres undefined)	18%	70% (active)	-4.95%	19%	84% (active)	-20.6%	15%	54%	9.6%	11	46%	-5%	26%	84% (active)	-7.7%	48%	95% (active)	83.5% (active)
CC1CCC(C(C)C2C(O)CC3C4CC=C5CC(O)CCC5(C)C4CCC32C)NC1 (centres undefined)	-23%	81% (active)	66.8%	1%	18%	25.1%	12%	96% (active)	88.5% (active)	3	23%	23.8%	-1%	70% (active)	10.9%	10%	54%	57.5%
N=C(N)c1ccc(N=Nc2cc(/C=C/c3ccccc3)ccc2O)cc1	24%	98% (active)	97.7% (active)	2%	99% (active)	99% (active)	24%	98% (active)	98.5% (active)	3	98% (active)	98.3% (active)	2%	98% (active)	98% (active)	7%	98% (active)	98.8% (active)
COC/C(Br)=C\SC#N (tested in a mixture with another compound)	0%	34%	98.8% (active)	-14%	23%	98.7% (active)	-2%	40%	98.9% (active)	-5	61%	97.7% (active)	-6%	53%	98.2% (active)	16%	38%	98.2% (active)
Cc1ccc(N=c2cc(-c3ccccc3)oc3ccccc23)c(C)c1	1%	74% (active)	3%	-11%	48%	-12.4%	3%	93% (active)	11%	5	51%	8.1%	11%	94% (active)	5.6%	4%	94% (active)	18.6%
NS(=O)(=O)c1ccc(NC(=S)/N=C\C(C(=O)c2ccccc2)=C(\O)c2ccccc2)cc1	7%	12%	6.9%	-2%	-15%	1.7%	0%	-5%	9.8%	-19	-18%	41.5%	3%	8%	8.15%	10%	-7%	2.15%
CN(C)CCOc1ccc2c(c1)C(=O)/C(=C\c1ncc([N+](=O)[O-])n1C)C2	31%	73% (active)	54.1%	21%	89% (active)	80.3% (active)	21%	67%	77.4% (active)	22	46%	59%	21%	95% (active)	34.8%	50%	78% (active)	80.8% (active)
CCCCCCC(=O)OCc1ccc(-c2ccccc2)cc1	97% (active)	99% (active)	99% (active)	98% (active)	100% (active)	99.4% (active)	95% (active)	100% (active)	99.3% (active)	26	94% (active)	99% (active)	70% (active)	99% (active)	99.2% (active)	99% (active)	99% (active)	99.2% (active)
